Experimental data taken from ChEMBL document CHEMBL3988442, “University of Dundee, Small-Polar-MMV Screening Library” (2021).
Screen size: about 85,000 compounds; about 440 (0.52%) showed an effect of 50% or more. The list comes from a sample in which strong results are over-represented; it also holds similar structures and randomly drawn compounds.

Experiment: In vitro enzyme assay to detect hydrolysis of chlorophenol red-beta-D-[…] directly proportional to the number of Toxoplasma stably expressing beta-galactosidase
Assay type: functional, organism-based, Toxoplasma gondii
Design: scale not given: in the data most compounds retested in dose-response had high values

Compound	Percent Effect (50 µM) [%]	Percent Effect (10 µM) [%]
Cn1cnc2c1CCN(Cc1cccc(C(N)=O)c1)C2		1.729
COc1ccc(CN2CCCC2)cc1Oc1ccc2c(c1)CC(CN)O2 (stereo not drawn)		-15.09
CC(=O)N1CCC(c2n[nH]cc2-c2ccnc(N)c2)C1 (stereo not drawn)		20.34
O=C1CN(CC(=O)N2CCc3sccc3C2)CCN1	8.555	
Cc1nn(C)c2c(N3CCN(C)CC3)nc(C3CC3)nc12		7.951
CCN(Cc1ccncc1)c1cc(C2CCNCC2)nc(C)n1		30.82
Cc1ccc(Cl)cc1NC(=O)CN1CCNC(=O)C1	47.59	
CC(N)C(=O)N(C)C1CCOCC1 (stereo not drawn)	-25.47	
COC(=O)c1cnc(F)cn1	53.27	
NCc1ccc(OCC(F)F)cc1	-2.459	
CCCNC(=O)CCn1nc(C)cc1C	59.42	
C=C/C=c1\c(=C/C)oc2c(NCc3ccccc3)nc(CC)nc12		39.81
CCC(CC)C(=O)N1C[C@@H](CO)[C@H](N(C)C)C1	16.3	
CCn1nc(C)c(NC(=O)c2nnn(Cc3ccccc3)c2OC)c1C		55.69
N#CCCNC(=O)CN1CCCCC1	-2.214	
COCc1nc(C2CCN(S(C)(=O)=O)C2)no1 (stereo not drawn)	-61	
COCCNc1nnc(-c2ccc(C)nc2)s1		91.21
Cc1cc(C(=O)N(C)Cc2cccs2)nc(N2CCOCC2)n1		-10.44
CC1c2ncc(COc3cccnc3)n2CCN1C(=O)C1=CCCC1.O=C(O)C(F)(F)F (stereo not drawn)		10.52
CSCC(=O)NC(C1CCNCC1)[C@H]1C[C@@H](O)C1 (stereo partly drawn)	54.38	
NS(=O)(=O)c1ccc2c(c1)N(CC(=O)NC1CC1)CC2	3.074	
O=C(NCc1cccc(Cl)c1)c1cnns1	-15.41	
CCn1cc(C(=O)NCc2ccc(CNC)cc2)cn1	-1.69	
CN1CCC(NC(=O)c2cc3ccccc3s2)C1=O (stereo not drawn)	52.45	

Compound	Percent Effect (50 µM) [%]	Percent Effect (10 µM) [%]
Cc1c(N)cnn1C1CCOCC1	-9.55	
Oc1cc(CCC2CCCCN2)cc(-c2ccncc2)c1 (stereo not drawn)		-0.7663
CCc1ccccc1-n1c(CNC)n[nH]c1=O	9.34	
Cc1ccc(F)cc1S(=O)(=O)N1C[C@H](C2CC2)[C@@H](N)C1	98.86	
COCc1nn(Cc2ccccc2Cl)c(=O)o1	10.13	
NCCNC(=O)c1ccc(-c2ccc(Cl)cc2)s1	89.1	
Cc1nc(C)c(CNC(=O)c2ccnnc2)s1	-0.5239	
Cc1ccc(CN(CC(=O)N2CCNC2=O)C(C)C)s1	-25.32	
Cc1nn(C)c2c(N3CCC(C)CC3)nc(C3CC3)nc12		6.306
Cc1cc(C)n(CCC(=O)NC2C=CS(=O)(=O)C2)n1 (stereo not drawn)	-3.643	
Cn1nnnc1SCCNC(=O)c1cc(Cl)ccc1F	98.81	
N#CC1CCCN(C(=O)c2cnc3ccccc3c2)C1 (stereo not drawn)	-3.341	
COC(=O)C(C)SCc1noc(C2CC2)n1 (stereo not drawn)	1.688	
CC(C)NC(=O)NCCn1cnc(C2CCCC2)cc1=O		7.593
NC(=O)C1CCN(c2ncnc3ccsc23)CC1	0.8525	
COc1c(C(=O)NCc2cnn(C)c2C)nnn1Cc1ccccc1		65.52
CC(C)N(C)S(=O)(=O)NCCCN(C)c1ccccc1	0.05674	
Cc1cc2c(cc1S(=O)(=O)N1CCCC(N)C1)OCO2 (stereo not drawn)	6.23	
COc1cc2cc(C(=O)O)n(C)c2c(OC)c1OC		-3.347
Cc1cc(C(=O)Nc2ccc(OCC(N)=O)cc2)on1	12.73	
CCn1nc(C)c2nc(C)nc(NCCc3ccc(C)cc3)c21		34
OC1CN(Cc2ccc(OCc3ccccn3)cc2)C1	-10.4	
CCn1ncnc1CN1CCCC2(C1)CN(C)C(=O)O2 (stereo not drawn)	-8.186	
CN(C)CC(=O)NC(C)(C(N)=O)c1cccc(Cl)c1 (stereo not drawn)	2.258	

Compound	Percent Effect (50 µM) [%]	Percent Effect (10 µM) [%]
CCN1CCc2nc(NC(=O)c3ccncc3)sc2C1	61.16	
COCC1CN(C(=O)Cc2cccs2)Cc2nnn(C)c21 (stereo not drawn)		4.219
CC(C)C(=O)Nc1cccc(CN)c1	-3.402	
NCc1ccccc1OC(F)(F)F	14.39	
Cc1ccc(F)cc1C(=O)N[C@@H]1CCNC[C@H]1O	19.16	
Cn1cc(CN2C[C@@H]3COC[C@H](C(=O)Nc4cccnc4)[C@@H]3C2)cn1.O=C(O)C(F)(F)F.O=C(O)C(F)(F)F		79.48
CN(C)c1ncc2c(n1)CN(C1CCSCC1)C2=O		78.86
Cc1ncc(CNCCO)c2cc(C(=O)c3ccc(Br)cc3)oc12.Cl		76.96
CCOc1ncccc1C(=O)N1CCCN(CC)CC1	8.353	
NCC(CO)Cc1ccc(F)c(F)c1 (stereo not drawn)	20.05	
CC(=O)NCCNC(=O)CC(C)C1CCCCC1 (stereo not drawn)	-13.76	
Cc1nc(N2CCN(C(=O)c3ccncc3)CC2)c2c(n1)c(C)nn2C		77.24
O=C(NCC1CCCO1)c1nc2c(s1)CCCN2Cc1ccccc1 (stereo not drawn)		-17.89
CCN(CC)c1nc(Nc2cccc(C(C)O)c2)nc2ccccc12 (stereo not drawn)		95.47
Cc1nc(C)c(C(=O)NCc2ncoc2C)s1	-1.836	
COCc1nn(CC(=O)c2cc(F)ccc2F)c(=O)o1	53.45	
O=C(CN1CCN(C(=O)c2ccco2)CC1)NC1CC1	54.85	
CCC(CNC(=O)c1ccoc1)N1CCCC1 (stereo not drawn)	9.191	
CSc1ccc(CN(CCO)Cc2nccn2C)cc1		19.56
CC(C)(C)c1ccc(-n2ncc3c2CCCC3N)cc1 (stereo not drawn)		50.93
COc1cccc(NC(=O)Nc2ccc3c(c2)CC(=O)N3)c1		14.2
Cc1cn2c(n1)C(CNCC1=Cc3ccccc3OC1)CCC2 (stereo not drawn)		-4.432
CC(NC(=O)c1ccc(Br)cc1)C(=O)N1CCOCC1 (stereo not drawn)	-8.67	
CC(=O)NC(C(=O)N(C)Cc1cccs1)C(C)C (stereo not drawn)	4.166	

Compound	Percent Effect (50 µM) [%]	Percent Effect (10 µM) [%]
CN1CCCC1CCSc1nc(N)c(C#N)cc1C#N (stereo not drawn)	-0.4089	
CC(C)NC(=O)c1ccc(N2CCCCC2=O)cc1	19.08	
Cc1cccc(-n2nnnc2C(C)(C)N2CCCC2)c1	-9.882	
Cc1c(C(=O)N2CCCN(S(C)(=O)=O)CC2)cnn1C		-3.056
COCCc1noc(C2CCN(CC(N)=O)CC2)n1	1.681	
CCn1nc(C)c2nc(C(C)C)nc(NCCc3ccc(O)cc3)c21		48.01
Cc1cc(C)n(CC(=O)N2CC(C)OCC2(C)C)n1 (stereo not drawn)	5.036	
CCc1nccn1CCNC(=O)Cn1nc(C)cc1N	0.7856	
CN(C)C(=O)N1CC2(CCOCC2)c2cc(NS(=O)(=O)C3CC3)ccc21		-3.564
NC(=O)CCC(=O)c1ccc2c(c1)OCCO2	-23.48	
COCCNc1nnc(SCc2ccc(Br)cn2)s1	98.42	
O=C(NC1CCCSC1)N[C@H](CO)Cc1ccccc1 (stereo partly drawn)	1.879	
CCc1ccc(CN(CCCn2ccnc2)Cc2ccc(C)s2)o1.O=C(O)CC(O)(CC(=O)O)C(=O)O		5.317
CC(OCCCNC(=O)c1cccnc1O)c1ccccc1 (stereo not drawn)		39.02
Cc1nc(CC(=O)N[C@H]2CC[C@H]2N)cs1	7.419	
OCC1COCCN(Cc2ccc(C(F)(F)F)nc2)C1 (stereo not drawn)	17.84	
CN(C)C1CCN(S(=O)(=O)c2ncn(C)c2Cl)CC1	-2.885	
NC(=O)c1cncc(-c2ccc(F)cc2Cl)c1	3.051	
Cn1cc(C(=O)NC2CC(C)(C)OC2(C)C)cn1 (stereo not drawn)	6.396	
CSCc1cccc(C(=O)N2CCN(CC(C)O)CC2)c1 (stereo not drawn)		-0.6353
Cc1nc(N2CCN(C(=O)c3ccccn3)CC2)c2c(n1)c(C)nn2C		25.12
CC1CCCCN1CCNC(=O)c1ccccn1 (stereo not drawn)	1.645	
Cc1ccccc1-n1cnnc1SCCOCC1CCCO1 (stereo not drawn)		-4.234
O=C(c1cnn(-c2ccccc2)c1)N1CCCCC1	-4.798	

Compound	Percent Effect (50 µM) [%]	Percent Effect (10 µM) [%]
CCc1nc(NCCCn2cccn2)c2c(n1)c(C)nn2C		7.651
COc1cc(Br)cnc1C#N	-14.47	
Cc1cc(NCCO)nc(N2CCN(C)CC2)c1C#N		-10.98
CC(C)c1nsc(NCC2=COCCO2)n1	-1.035	
Cc1nc2cc(C3CCN(Cc4cccc(F)c4F)C3)nn2c(O)c1C.O=C(O)CC(O)(CC(=O)O)C(=O)O (stereo not drawn)		49.65
Cc1nn(C)c2c(=O)n(Cc3ccc(F)cc3)nnc12		62.42
CCC(N)c1cccc(OC)n1 (stereo not drawn)	-11.92	
CN(CCC1CCCO1)Cc1ccc(N(C)C)nc1 (stereo not drawn)	6.718	
CCn1ncc(-c2cc(C(F)(F)F)nc(N3CCC(N)CC3)n2)c1C		74.85
CCC(OCCO)c1ccccc1 (stereo not drawn)	-3.537	
Cc1ccc(CN(CCCn2ccnc2)Cc2ccccc2O)s1.O=C(O)CC(O)(CC(=O)O)C(=O)O		-8.716
CC(C)c1cc(NC(=O)c2ccc([S+]([O-])C(C)C)cc2)[nH]n1 (stereo not drawn)		54.78
CNC(=O)C1CCCN(C(=O)Cc2ccc(F)cc2)C1 (stereo not drawn)	-18.03	
CC(CSc1n[nH]c(-c2ccccn2)n1)CS(C)(=O)=O (stereo not drawn)	14.41	
O=C(Nc1ccccc1N1CCCC1)C1CCOC1 (stereo not drawn)	2.349	
COCC(=O)N[C@H]1CN(CCS(C)(=O)=O)C[C@@H]1C(C)C	-7.194	
Cc1cc(C)c(C#N)c(N2CCC(Cc3ccccc3)CC2)n1		-2.69
OC1(Cc2ccccn2)CCNCC1	-0.4203	
Cn1cccc1C(=O)N1C[C@@H](OCc2cccnc2)[C@H]2OCCC[C@H]21		1.724
Cc1nn(C)c(C)c1NC(=O)N1CCSCC1	-12.54	
CCC(C#N)NC(=O)c1cnc(OC(C)C)c(Cl)c1 (stereo not drawn)	77.34	
C1CC(C2CNC2)CO1 (stereo not drawn)	5.994	
